JMJD2A Tudor inh: qHTS Assay for Inhibitors of JMJD2A-Tudor Domain. Lysine-specific demethylase 4A (Homo sapiens), O75164. AlphaScreen JMJD2A-Tudor / H3K4me3 peptide binding. Potency, µM (top dose mostly 114 µM), for the others: top-dose activity change, negative = inhibition, usual class: inhibitors. 4.4% of 390,000 active. AID 504339, 2011; note: % is set by controls: 0 for no effect and ±100 for the full control effect; nearly all actives have a fitted effect of over 50% in size
HP1b binding inh: HTS for Inhibitors of HP1-beta Chromodomain Interactions with Methylated Histone Tails | Chromobox protein homolog 1 (Homo sapiens), P83916 | AlphaScreen HP1-beta / biotin-H3K9me3 peptide binding | Potency, µM (series often up to 114 µM), for inactives: at the highest dose activity change, negative = inhibition, actives largely listed as inhibitors | 0.56% of 390,000 active | AID 540317, 2011; note: nearly all actives have a fitted effect of over 70% in size
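HP1-beta protein (50 nM final) preincubated 30 min at room temperature with biotinylated H3(1-18)K9me3 peptide (50 nM) in PBS pH 7.4, 0.01% Tween-20, then compound added for 30 min. AlphaScreen streptavidin donor/nickel chelate acceptor beads (10 ug/mL final), 30 min dark, luminescence read.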
BAZ2B inh: qHTS Assay for Inhibitors of BAZ2B; AlphaScreen BAZ2B-H3K14Ac peptide displacement; Potency, µM (top dose mostly 114 µM), inactives show at the top dose activity change, negative = inhibition, usual class: inhibitors; 4.4% of 360,000 active; Bromodomain adjacent to zinc finger domain protein 2B (Homo sapiens), Q9UIF8; note: % is set by controls: 0 for no effect and ±100 for the full control effect; nearly all actives have a fitted effect of over 60% in size
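Compounds, titrated to a top concentration of 110 uM, were incubated 30 min at room temperature with preformed BAZ2B/acetyl-K14 H3 peptide complex (50 nM each). Proximity signal was measured by AlphaScreen after 20 min with beads.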
Sfp inh: qHTS Assay for Inhibitors of Bacillus subtilis Sfp phosphopantetheinyl transferase (PPTase); 4'-phosphopantetheinyl transferase ffp (Bacillus subtilis), Q9F4F7; Biochemical Sfp PPTase activity, qHTS; Potency, µM, inactives show largest response in the series, negative = inhibition, most hits filed as inhibitors; 3.5% of 310,000 active; AID 1490, 2009;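 note: the enzyme is Sfp with the accession as filed and its product quenches rhodamine fluorescence; 0% = enzyme reaction without inhibitor and -100% = no enzyme wells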
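Compounds were incubated with enzyme (final 15 nM) for 15 min at room temperature before substrate addition started the reaction. Fluorescence at 525 nm excitation, 598 nm emission was recorded immediately and after 30 minutes.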
G9a inh: qHTS Assay for Inhibitors of Histone Lysine Methyltransferase G9a. Histone-lysine N-methyltransferase EHMT2 (Homo sapiens), Q96KQ7. G9a H3K9 monomethylation, AlphaScreen, 2 h. Potency, µM (series often up to 102 µM), for the others: top-dose activity, negative = inhibition, hits mostly inhibitors. 8.8% of 350,000 active; note: % is set by controls: 0 for no effect and ±100 for the full control effect; nearly all actives have a fitted effect of over 75% in size
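Quantitative HTS format: methyltransferase activity on a biotin-tagged H3K9 peptide is measured by AlphaScreen, using a rabbit anti-monomethyl-H3K9 antibody with streptavidin donor and anti-IgG acceptor beads. Final levels are 20 nM enzyme, 500 nM peptide, 20 uM SAM; 2 h RT.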
12-LOX inh: Primary qHTS assay for inhibitors of human arachidonate 12S-lipoxygenase (ALOX12): Round 2; 1.1% of 580,000 active; AID 1671190, 2021; Polyunsaturated fatty acid lipoxygenase ALOX12 (Homo sapiens), P18054; Potency, µM (top dose mostly 108 µM), for the others: top-dose activity change, negative = inhibition, most hits filed as inhibitors; purified 12hLO, xylenol orange hydroperoxide absorbance; note: % is set by controls: 0 for no effect and ±100 for the full control effect
Target sequence (P18054 whole entry, looked up): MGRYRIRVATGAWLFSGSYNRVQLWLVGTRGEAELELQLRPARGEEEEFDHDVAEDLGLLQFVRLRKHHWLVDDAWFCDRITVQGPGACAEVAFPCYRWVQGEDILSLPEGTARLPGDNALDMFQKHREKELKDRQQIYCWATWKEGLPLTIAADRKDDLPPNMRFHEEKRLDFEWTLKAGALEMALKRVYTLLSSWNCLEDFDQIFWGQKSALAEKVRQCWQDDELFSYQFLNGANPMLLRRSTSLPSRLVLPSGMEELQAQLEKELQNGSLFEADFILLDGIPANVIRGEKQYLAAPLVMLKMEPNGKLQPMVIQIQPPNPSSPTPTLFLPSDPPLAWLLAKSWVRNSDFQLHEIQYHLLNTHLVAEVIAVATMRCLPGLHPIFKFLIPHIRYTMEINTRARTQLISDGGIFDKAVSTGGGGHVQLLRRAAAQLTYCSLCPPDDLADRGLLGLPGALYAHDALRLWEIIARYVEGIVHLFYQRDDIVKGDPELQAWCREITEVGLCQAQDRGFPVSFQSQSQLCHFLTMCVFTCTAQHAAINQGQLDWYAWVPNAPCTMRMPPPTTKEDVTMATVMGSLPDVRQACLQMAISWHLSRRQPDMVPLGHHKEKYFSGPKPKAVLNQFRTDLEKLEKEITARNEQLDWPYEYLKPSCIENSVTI
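Purified human 12hLO (150 nM final) in 25 mM Hepes, 0.01% Triton X-100, pH 7.0 was preincubated 15 min at room temperature with compound. Then 40 uM arachidonic acid was added, 30 min. Hydroperoxide was read by Fe-XO absorbance ratio 573/405 nm.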
* = called active by the depositor; ? = inconclusive; . = no result shown; [ ] = dose if it differs, or a comment. The list is not random: actives were taken first. Their share in the collection is about 8.7%. Calls come from the whole dose curve; as a rule, active = well fitted curve in the direction sought with a large enough effect; inconclusive = small, poorly fitted or top-dose-only effect, or another doubt; inactive = no such curve, though single readings can be large; an effect the other way counts as inactive or inconclusive. Potency is the fitted concentration of half-maximal effect.

SMILES	JMJD2A Tudor inh	HP1b binding inh	BAZ2B inh	Sfp inh	G9a inh	12-LOX inh
COc1ccc(C(CC(=O)N2CCCC2)c2c(OC)cc(OC)c3ccc(=O)oc23)cc1 (configuration not stated)	-11%	24%	-14%	15%	4%[59 µM]	-20%
O=C(c1cccs1)N1CCC(Oc2ccccc2)C1 (configuration not stated)	.	.	.	.	.	16%
COc1ccc(-c2n[nH]c(=S)n2-c2ccc(C)cc2C)cc1	?	29%	-28%	-4%	14%[0.501 µM]	6.3µM*
NCC(c1ccco1)c1c[nH]c2ccccc12 (configuration not stated)	-23%	14%	-9%	16%	-5%[59 µM]	?
CC(C)(C)NC(=O)CC(c1ccccc1)c1ccccc1	.	.	.	.	.	-22%
CC(OC(=O)c1cccc(S(=O)(=O)N2CCN(C)CC2)c1)C(=O)Nc1ccc(C(N)=O)cc1 (configuration not stated)	-19%	-14%	0%	.	12%[59 µM]	-24%
CCOc1ccc(CCNC(=O)CCc2c(C)nn(C)c2C)cc1OCC	.	.	.	.	.	9%
CCC1CCCCN1S(=O)(=O)c1ccc(C(=O)N(CCCN(C)C)c2nc3cc4c(cc3s2)OCO4)cc1 (configuration not stated)	?	-11%	?	-12%	56µM*	?
O=C(NNC(=O)C1CCCCC1)c1ccc(Cl)c(Cl)c1	.	.	.	.	.	-8%
CSCC[C@H](NC(=O)C1CCN(S(=O)(=O)c2ccc(C)cc2)CC1)C(=O)NC1CCS(=O)(=O)C1 (some centres not stated)	-14%	23%	-4%	1%	56µM*	6%
COc1cc(OC)c(OC)cc1CN1CCc2nc(Nc3ccc4c(c3)OCCO4)ncc2C1	56µM*	-13%	45µM*	.	14µM*	?
CC1=C(C(=O)Nc2cc(C(=O)N3CCN(c4cccc(C)c4)C(C)C3)ccc2C)SCCO1 (configuration not stated)	?	-7%	?	6%	35µM*	0%
COc1ccc(Cn2c(SCc3ccccc3C)nc3cc(OC)c(OC)cc3c2=N)cc1	.	.	?	1.3µM*	40µM*	?
COc1ccc(-c2nnc(C3CCN(C(=O)c4ccccc4F)CC3)o2)cc1	56µM*	-3%	?	.	14µM*	?
COc1ccc(N2CC(C(=O)Nc3nnc(SCC(=O)N4CCOCC4)s3)CC2=O)cc1 (configuration not stated)	-26%	5%	-23%	50µM*	35µM*	-9%
Cc1cnc(C(=O)OCc2cccc(C(F)(F)F)c2)cn1	.	.	.	.	.	-7%
CCOc1ccc(-c2nnc(SCC(=O)Nc3ccc(C)cc3C)o2)cc1	79µM*	27%	-4%	.	-6%[59 µM]	1%
Cc1cc(Br)cn2c(Cc3ccccc3)c(-c3cccc(Cl)c3)nc12	.	.	.	.	.	-15%
Clc1ccc2c(N/N=C/c3ccccc3)ccnc2c1	.	.	.	.	.	65%
CN1OC[C@@H]2CN(Cc3ccccc3)[C@H](c3cccc(Oc4ccccc4)c3)C[C@@H]21	-12%	43%	.	.	.	0%
CN1CCN(CC(=O)c2ccccc2F)CC1	6.3µM*	?	22µM*	56µM*	4.5µM*	?
COc1ccc(CNC(=O)[C@@H]2CCC[C@@H](NCc3ccc(C(F)(F)F)cc3)CN(C)C(=O)C2)cc1	.	.	.	.	.	10%
Cc1[nH]n(-c2ccccc2)c(=O)c1C=Nc1ccc(S(=O)(=O)N=C(N)N)cc1	-10%	33%	-23%	19%	?	-17%
CCC1c2nccn2CCCN1C(=O)c1ccc(OC)nc1OC (configuration not stated)	.	.	.	.	.	-2%
Cc1cc(O)c(/C=N/Nc2ccccc2)c(=O)o1	8.9µM*	3%	?	18µM*	?	?
